# GDH-TPI inh: counter-screen for M. tuberculosis FBA inhibitors: GDH-TPI coupled enzymes. GDH-TPI coupled enzyme counterscreen, NADH absorbance. inhibition, % at 4.8 µM. 360,000 compounds, 1.2% hits; in the data active = inhibition above about 30%
# Mtb UGM inh: Mtb UDP-galactopyranose mutase inhibition | purified UGM, fluorescence polarization probe displacement | inhibition, % at 10 µM | 320,000 compounds, 0.06% hits; in the data active = inhibition above about 10%, passing the limit was not always enough
# Rv3671c inh: Rv3671c (M. tuberculosis) protease inhibition. 320,000 compounds, 0.048% hits. P9WHR9. inhibition, % at 5.96 µM; in the data active = inhibition above about 38%;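 also: extracellular domain of Rv3671c used as enzyme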
# RecA intein inh: inhibitors of M. tuberculosis RecA intein splicing. inhibition, % (no concentration beside the values). 290,000 compounds, 0.75% hits. P9WHJ3. AID 2221. cell-free RecA intein splicing, fluorescence; in the data active = inhibition above about 30%
# FBA Mtb inh: inhibits M. tuberculosis FBA enzyme. 360,000 compounds, 2.3% hits. purified M. tuberculosis FBA, fluorescence read-out. AID 588726. inhibition, % at 1 µM; in the data active = inhibition above about 27%
# Target sequence (P9WQA3 whole entry, looked up): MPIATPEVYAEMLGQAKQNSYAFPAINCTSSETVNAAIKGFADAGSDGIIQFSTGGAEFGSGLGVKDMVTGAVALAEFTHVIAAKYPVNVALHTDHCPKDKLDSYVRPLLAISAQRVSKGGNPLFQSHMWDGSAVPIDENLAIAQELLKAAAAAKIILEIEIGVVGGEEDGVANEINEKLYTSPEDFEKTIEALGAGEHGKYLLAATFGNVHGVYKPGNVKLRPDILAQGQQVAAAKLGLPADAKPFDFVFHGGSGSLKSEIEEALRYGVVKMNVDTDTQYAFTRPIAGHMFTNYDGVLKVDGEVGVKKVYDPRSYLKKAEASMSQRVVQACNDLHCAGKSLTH
# Mtb betalactam: beta-lactam sensitization of Mtb H37Rv. 330,000 compounds, 0.27% hits. inhibition, % at 25 µM. M. tuberculosis H37Rv growth with meropenem, percent inhibition; call rule not given here;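 also: growth measured after seven days incubation then overnight dye step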
# Numbers stand for hits; . = inactive; / = no result shown; + = active, no number. A selection: hits, their analogues and other compounds. The true share with any hit is near 4%.
SMILES,GDH-TPI inh,Mtb UGM inh,Rv3671c inh,RecA intein inh,FBA Mtb inh,Mtb betalactam
COc1ccc(/C=C2\SC(=Nc3ccccc3OC)NC2=O)cc1,50.4,.,.,.,.,.
O=C(NN=Cc1ccc(F)c(F)c1)c1ccc(NS(=O)(=O)c2cccs2)cc1,46,.,.,/,.,.
CC(C)c1ccc2oc(-c3ccc(N)cc3)nc2c1,.,.,.,.,191.2,.
COc1cc(CC(=O)N(C)CC(=O)Nc2cc(C)ccc2C)cc(OC)c1OC,.,.,.,.,.,.
COCCOC(=O)c1cc(C(=O)c2cc(F)ccc2O)coc1=N,37,.,.,.,.,.
COc1ccc(NC(=O)C(=O)NNC(=O)c2cccs2)c(OC)c1,36.2,.,.,.,.,.
COc1ccc(-c2cc3nc4n(c(=O)c3s2)CCCCC4)cc1,.,.,.,.,+,.
CN(C)S(=O)(=O)c1cccc(NC(=O)COC(=O)/C=C/c2ccc(Br)o2)c1,39,.,.,.,.,.
O=C1C2C3C=CC(C4CC34)C2C(=O)N1CCCCN1CCN(c2ccc(F)cc2)CC1 (stereo not given),.,.,.,.,.,.
O=C(O)c1cnc2[nH]c3ccccc3n2c1=O,36,.,.,.,176,.
CCOC(=O)c1cc(-c2cccc(C(F)(F)F)c2)nc2nc(SC)[nH]c(=O)c12,.,.,.,.,.,.
Cc1c(/C=N/Nc2ccc(F)cc2)c(O)n(C)c(=O)c1C#N,33.2,.,.,.,.,.
Cc1cccc(C(C)C)c1NC(=O)COC(=O)CCN1C(=O)C2CC=CCC2C1=O (stereo not given),.,.,.,.,.,.
COc1cccc(C(=O)NN2CC(O)=C(c3nc4ccccc4s3)C2=N)c1,.,.,.,.,.,.
CC(C)Oc1cc(F)ccc1-c1cc(C(=O)NCCc2ccncc2)[nH]n1,.,/,/,/,.,/
COC(=O)c1nccnc1N,.,/,/,/,146,/
COc1cccc(NC(=O)N(C)C[C@@H]2OCc3cnnn3CCCC(=O)N([C@@H](C)CO)C[C@H]2C)c1,.,/,/,/,.,/
Cc1ccc(S(=O)(=O)/N=C2/NC(=O)/C(=C/c3ccccc3)S2)cc1,34,.,.,/,.,.
Cc1nc(CCNC(=O)CC2C(=O)NCCN2Cc2ccccc2)nc2c1CCC2 (stereo not given),.,.,/,.,.,.
Cc1cc(C(=O)N/N=C/c2c[nH]c3ccccc23)c(C)o1,.,.,.,.,.,.
COc1ccc(C(C)=O)cc1CSc1ccc(S(=O)(=O)N2CCOCC2)cn1,.,.,.,/,.,.
CC(C)COC(=O)N(C)C[C@H]1OCc2cnnn2CCCC(=O)N([C@H](C)CO)C[C@H]1C,.,/,/,/,.,/
COc1cccc(C2/C(=C(\O)c3ccc4c(c3)OCCO4)C(=O)C(=O)N2Cc2cccnc2)c1 (stereo not given),31.9,.,.,.,.,.
CC(C)(c1ccc(O)cc1)c1ccc(O)cc1,.,.,.,.,.,.
CN(Cc1ccc(Cl)s1)C(=O)CCl,.,.,.,43,.,.
SMILES,GDH-TPI inh,Mtb UGM inh,Rv3671c inh,RecA intein inh,FBA Mtb inh,Mtb betalactam
C(=N\Nc1nc2ccccc2[nH]1)/c1cccs1,.,.,.,.,.,.
COC(=O)CSc1nc2nc(C)c(Br)cc2[nH]1,.,.,.,.,.,.
CC(=O)Nc1ccc(/C=N/Nc2nc3ccccc3[nH]2)cc1,38.1,.,.,/,.,.
CCCc1cc(C(=O)N(C)CC(=O)Nc2ccc(OCC)c(OCC)c2)sc1C,.,.,.,.,.,.
Cc1cccn2c(=O)c3cc(C(=O)NCCc4ccccc4)c(=N)n(CC4CCCO4)c3nc12 (stereo not given),.,.,.,.,119,.
Cn1cnc([N+](=O)[O-])c1Oc1cccc2ccccc12,.,.,.,36,.,.
Cc1ccc(/C=N/NC(=O)c2cc3c(s2)CCCC3)o1,40.1,.,.,/,.,.
CCOc1ccc(N(CC(=O)NCCc2ccccc2)C(=O)CCC(=O)Nc2nccs2)cc1,.,.,.,.,.,.
COc1ccccc1C1Nc2ccccc2NC2=C1C(=O)CC(C)(C)C2 (stereo not given),.,.,.,.,.,.
CC1Oc2ccccc2N(Cc2ccc(F)cc2)C1=O (stereo not given),.,.,.,.,.,.
OC[C@@H]1CN(Cc2cccnc2)C[C@H](n2cnc3c(NC4CCCC4)ncnc32)O1,.,/,/,/,.,/
N#CC1=C(N)Oc2n[nH]c(-c3cccnc3)c2C1c1ccc([N+](=O)[O-])o1 (stereo not given),.,.,.,.,.,.
CC1CCN(C(=O)CSCC(=O)O)CC1,.,.,.,.,150.5,.
O=C(O)c1cc(-c2ccco2)nc2ccccc12,.,.,.,.,180.6,.
CCn1c(-c2ccc[nH]c2=O)nc2ccccc21,.,.,.,.,134.1,.
CCCCc1nc2cc(C(=O)N(C)C3CCOCC3)ccc2o1,.,.,.,.,.,.
Cn1cc(CN2CCCC(C(=O)Nc3ccc(-c4cccc(F)c4)cc3)C2)cn1 (stereo not given),.,.,.,.,.,.
Cc1c(C(=O)Nc2cccc(Cl)c2)c2ccccn2c1CCc1ccncc1,.,/,/,/,.,/
Cn1c(/C=N/c2nc3ccccc3[nH]2)nc2ccccc21,.,.,.,.,.,/
O=C(Nc1ccc(F)cc1)c1nc(S(=O)(=O)Cc2ccccc2)ncc1Cl,.,.,.,.,.,.
CCCCn1nc2cc(C(=O)NCC34CC5CC(CC(C5)C3)C4)ccc2c1OCC,.,.,.,.,.,/
COCCNC(=O)Cn1cc(C=C2C(=O)NC(=O)NC2=O)c2ccccc21,.,42,.,.,.,.
COc1cc(/C=C/C(=O)OCC(=O)Nc2ccc([N+](=O)[O-])cc2)ccc1O,68,.,.,.,.,.
Nc1nc(NCc2ccco2)nc(NCCO)c1[N+](=O)[O-],32,.,.,.,.,.
Cc1ccc2c(c1)N(C(=O)CCC(=O)NCc1cccc(F)c1)CCO2,.,.,.,.,.,.
COc1cc(Cl)c(C)cc1NC(=O)CN(C)C1CCS(=O)(=O)C1 (stereo not given),.,.,.,/,.,.
O=C(/C=C/c1ccccc1Cl)OCC(=O)c1ccc[nH]1,.,.,.,/,.,.
O=S(=O)(CCNCc1ccccc1)NC1CCCCC1,.,/,/,/,.,/
N#Cc1c(N)n(CCc2ccc(F)cc2)c2nc3ccccc3nc12,.,.,.,.,151,.

# Screens (PubChem)
